According to PubChem BioAssay (NCATS):
Inconclusive results are not listed. The source made the active and inactive calls. Calls come from the whole dose curve; as a rule, active = well fitted curve in the direction sought with a large enough effect; inconclusive = small, poorly fitted or top-dose-only effect, or another doubt; inactive = no such curve, though single readings can be large; an effect the other way counts as inactive or inconclusive.

Legend:
[1] = qHTS of pediatric cancer cell lines to identify multiple opportunities for drug repurposing: Primary screen for U-2 OS cells (AID 1347096); note: nearly all actives have a fitted effect of over 50% in size
How it was run: (§1)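 Cells (500-1,000/well) rested 5 h, then received compounds for 48 h; metabolically active cells were measured by CellTiter-Glo luminescence. Final concentrations spanned up to 46 µM (MIPE, 11-point) or 0.59 nM-46 µM (NPC, 8-point) in primary screens, 11-point in follow-ups.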

[2] = qHTS of pediatric cancer cell lines to identify multiple opportunities for drug repurposing: Primary screen for Saos-2 cells (AID 1347097); note: nearly all actives have a fitted effect of over 40% in size
How it was run: (§2)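 Following a 5-hour attachment period, cells at 500-1,000/well received compounds and were cultured for 48 hours. CellTiter-Glo was added and luminescence read to estimate viable, metabolically active cells.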

[3] = qHTS of pediatric cancer cell lines to identify multiple opportunities for drug repurposing: Primary screen for SK-N-SH cells (AID 1347098);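 note: DMSO served as neutral control and bortezomib at 2.3 µM as positive control; nearly all actives have a fitted effect of over 65% in size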
How it was run: as §1

[4] = qHTS of pediatric cancer cell lines to identify multiple opportunities for drug repurposing: Primary screen for NB1643 cells (AID 1347099); note: nearly all actives have a fitted effect of over 50% in size
How it was run: as §2

[5] = qHTS of pediatric cancer cell lines to identify multiple opportunities for drug repurposing: Primary screen for LAN-5 cells (AID 1347100)
How it was run: as §1

[6] = qHTS of pediatric cancer cell lines to identify multiple opportunities for drug repurposing: Primary screen for BT-12 cells (AID 1347101); note: nearly all actives have a fitted effect of over 25% in size
How it was run: as §1

[7] = qHTS of pediatric cancer cell lines to identify multiple opportunities for drug repurposing: Primary screen for OHS-50 cells (AID 1347103); note: nearly all actives have a fitted effect of over 40% in size
How it was run: as §1

[8] = qHTS of pediatric cancer cell lines to identify multiple opportunities for drug repurposing: Primary screen for RD cells (AID 1347104); note: nearly all actives have a fitted effect of over 55% in size
How it was run: as §2

[9] = qHTS of pediatric cancer cell lines to identify multiple opportunities for drug repurposing: Primary screen for MG 63 (6-TG R) cells (AID 1347105); note: nearly all actives have a fitted effect of over 50% in size
How it was run: as §2

[10] = qHTS of pediatric cancer cell lines to identify multiple opportunities for drug repurposing: Primary screen for Rh18 cells (AID 1347102); note: nearly all actives have a fitted effect of over 65% in size
How it was run: as §1

Measured: Potency

NS(=O)(=O)c1cc(C(=O)O)cc(N2CCCC2)c1Oc1ccccc1
not listed: [10]
inactive: all other assays above

CC(=O)O[C@]1(C(C)=O)CC[C@H]2[C@@H]3C=C(C)C4=CC(=O)CC[C@]4(C)[C@H]3CC[C@@]21C
not listed: [7]
inactive: all other assays above

CCCCOC(=O)CC(CC(=O)OCCCC)(OC(C)=O)C(=O)OCCCC
not listed: [7]
inactive: all other assays above

COc1ccc(CCN(C)CCCN2CCc3cc(OC)c(OC)cc3CC2=O)cc1OC
not listed: [5]
inactive: all other assays above

CN1CCC(OC(c2ccccc2)c2ccccc2)CC1
not listed: [6] | [7]
inactive: all other assays above

CCOC(=O)C(C#N)=C(c1ccccc1)c1ccccc1
not listed: [7]
inactive: all other assays above

CCC(Cc1c(I)cc(I)c(N)c1I)C(=O)O (stereo not drawn)
not listed: [5]
inactive: all other assays above

CC(C)(C)NCC(O)COc1cccc2c1C[C@H](O)[C@H](O)C2 (stereo partly drawn)
not listed: [5]
inactive: all other assays above

CC(=O)Oc1ccc(C)cc1
not listed: [5]
inactive: all other assays above

O=C(O)C1(C(=O)O)CCC1.[NH2-].[NH2-].[Pt+2]
not listed: [10]
inactive: all other assays above

CCN(CC)CCNC(=O)COc1ccc(OC)cc1
inactive: all assays above

COc1cc(NS(=O)(=O)c2ccc(N)cc2)ncn1
inactive: all assays above

Cl/C(=C\n1cncn1)c1ccc(Cl)cc1Cl
not listed: [9] | [10]
inactive: all other assays above

O=C(Nc1ccc([N+](=O)[O-])cc1)Nc1ccc([N+](=O)[O-])cc1
not listed: [5]
inactive: all other assays above

CC(=O)O[C@]1(C(C)=O)CC[C@H]2[C@@H]3C=C(Cl)C4=CC(=O)CC[C@]4(C)[C@H]3CC[C@@]21C
not listed: [6] | [7] | [8]
inactive: all other assays above

O=C1c2cccc3c2[C@H](CCC3)CN1[C@@H]1CN2CCC1CC2
not listed: [7]
inactive: all other assays above

Cc1ccc(-c2ncc(Cl)cc2-c2ccc(S(C)(=O)=O)cc2)cn1
not listed: [10]
inactive: all other assays above

CCCCN=C(N)N=C(N)N
not listed: [7] | [10]
inactive: all other assays above

NC1CCN(c2nc3c(cc2F)c(=O)c(C(=O)O)cn3-c2ccc(F)cc2F)C1 (stereo not drawn)
not listed: [10]
inactive: all other assays above

C[C@@H](O)[C@H]1C(=O)N2C(C(=O)O)=C([C@H]3CCCO3)S[C@H]12
inactive: all assays above

C=CCN1CCc2nc(N)sc2CC1
not listed: [10]
inactive: all other assays above

CCCCCCCCCCCCCCCCO
not listed: [5]
inactive: all other assays above

CCOc1cc(OCC)c(C(=O)CCC(=O)O)cc1OCC
not listed: [10]
inactive: all other assays above

NCc1ccccc1Sc1ccccc1CO
not listed: [7]
inactive: all other assays above

COc1ccc(C(=O)c2ccccc2)c(O)c1
not listed: [5]
inactive: all other assays above
